Measured values from the supplement of paper PMC3334620.
Over roughly 33,000 sequences, “E-score (-0.5 to 0.5)” has its median near -0.032; the highest 2% begin near 0.36. The sample as a whole holds a higher share of the highest values than the screen did.

Target: T1, Sko1 (UniProt Q02100)
T1 sequence: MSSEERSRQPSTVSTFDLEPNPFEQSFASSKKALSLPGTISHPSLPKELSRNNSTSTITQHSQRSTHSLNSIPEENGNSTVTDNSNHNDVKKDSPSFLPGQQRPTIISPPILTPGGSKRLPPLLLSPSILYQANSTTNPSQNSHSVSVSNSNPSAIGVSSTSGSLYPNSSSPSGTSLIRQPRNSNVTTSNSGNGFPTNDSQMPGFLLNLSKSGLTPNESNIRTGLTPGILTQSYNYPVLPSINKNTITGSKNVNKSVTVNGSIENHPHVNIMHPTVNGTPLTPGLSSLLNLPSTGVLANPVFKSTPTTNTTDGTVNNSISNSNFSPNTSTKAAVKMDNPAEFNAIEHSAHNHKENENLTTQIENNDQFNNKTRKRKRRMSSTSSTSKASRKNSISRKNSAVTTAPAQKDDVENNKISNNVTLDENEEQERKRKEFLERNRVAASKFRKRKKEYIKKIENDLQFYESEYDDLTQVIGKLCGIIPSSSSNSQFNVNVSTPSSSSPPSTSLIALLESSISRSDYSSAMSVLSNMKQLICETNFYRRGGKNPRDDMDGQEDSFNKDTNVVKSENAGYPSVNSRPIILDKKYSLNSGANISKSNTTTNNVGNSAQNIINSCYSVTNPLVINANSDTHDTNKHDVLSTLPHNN
Assay: PBM E-score (8-mer binding enrichment) (E-score (-0.5 to 0.5)); higher = stronger / more preferred TF binding
Conditions: protein concentration: 200 nM; construct: GST-full length
Experimental: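 Universal 'all 10-mer' protein binding microarrays (Agilent AMADID 015681) probed with GST-tagged S. cerevisiae TFs (full-length or DBD) made by in vitro transcription/translation (PURExpress), about 100-200 nM. Bound TF was detected with fluorescent anti-GST. Each ungapped 8-mer (which stands for itself and its reverse complement) is scored by the PBM enrichment score (E-score), a modified Wilcoxon-Mann-Whitney statistic from -0.5 to +0.5, computed with the Universal PBM Analysis Suite. Scale: above 0.35 generally sequence-specific binding.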

| Sequence | PBM E-score |
| --- | --- |
| CAATGACC | 0.0293 |
| TCTCGCAA | -0.114 |
| CAGACGTA | 0.387 |
| ATGCGTAG | 0.3 |
| ACGTAATC | 0.492 |
| AACGTTAG | 0.176 |
| CAGATCTC | -0.196 |
| CCCACGGA | -0.0825 |
| ACGCCAAG | -0.0349 |
| GAGGGCGA | -0.265 |
| ACGTCCAT | 0.39 |
| CGTTATGA | 0.267 |
| TCGTAAGA | 0.199 |
| ATGACGGG | 0.338 |
| CCGTCACA | 0.163 |
| ACAGGTTC | -0.291 |
| AGAATACG | 0.304 |
| AATCACGT | 0.429 |
| ATGTTTTG | 0.109 |
| CTGACATA | 0.266 |
| ACCACGTC | 0.363 |
| CCTACTAA | -0.18 |
| CAGGTTTC | -0.0189 |
| AGTCTTAA | -0.164 |
| AACGTTAA | 0.243 |

| Sequence | PBM E-score |
| --- | --- |
| CATACGCA | 0.392 |
| ACTAATGG | 0.00996 |
| TGTAATAA | 0.28 |
| CGCGGAAC | -0.165 |
| AGTAAGAG | -0.117 |
| GGTACGCA | 0.268 |
| AACGTGAA | 0.14 |
| AACCACGT | 0.371 |
| GCGTCAGA | 0.364 |
| GGTCAGGA | -0.245 |
| AGTGACGG | 0.146 |
| AATGCCTA | -0.0242 |
| CGGCATGA | 0.11 |
| CTGTCGTC | 0.21 |
| AAGACGCT | -0.168 |
| TACGCCTA | 0.208 |
| AACTCACA | 0.0634 |
| ACTAGAGA | -0.0523 |
| CGTACGGC | 0.251 |
| CGTCCGAC | -0.0238 |
| AATCTGCC | -0.0515 |
| GTCATAAA | 0.364 |
| ACCAAGGC | -0.197 |
| ACCAATGG | -0.28 |
| ACGTTTGG | 0.296 |

| Sequence | PBM E-score |
| --- | --- |
| CTGTGCTC | 0.0303 |
| ATCGGCCC | -0.133 |
| CGCGTGAC | 0.267 |
| GCCATCCC | -0.319 |
| AATCTCAC | -0.0325 |
| CGTGGTTC | 0.0129 |
| CGGTCATA | 0.0986 |
| CTTACGGA | 0.0115 |
| GACGAATA | 0.297 |
| CACTAGAA | 0.023 |
| CATAATAG | 0.116 |
| CACGTGAA | 0.319 |
| ACCACGTA | 0.441 |
| ACCGACGG | -0.181 |
| AATGTCGT | 0.371 |
| CACACGCC | 0.0149 |
| CAATACCG | -0.186 |
| CCGCTTCC | -0.273 |
| CTGATGTA | 0.255 |
| TCACGTCA | 0.484 |
| ATATGACA | 0.243 |
| CGTAGTAC | 0.372 |
| CGTATATC | 0.319 |
| AACCGCGC | -0.0849 |
| CGCTCTTA | 0.112 |

| Sequence | PBM E-score |
| --- | --- |
| CTACGTGA | 0.404 |
| AGCACGAG | -0.0498 |
| ACTGACGC | 0.334 |
| CCTAACGC | 0.0788 |
| AACGACGT | 0.411 |
| CCTACGGC | -0.34 |
| GACACGCA | 0.284 |
| AGCGCCGC | -0.199 |
| CGAATACC | -0.0967 |
| AGTCAGTC | -0.02 |
| ATCCGTCG | -0.197 |
| ATCCACGC | -0.0735 |
| ATGTACTG | -0.0689 |
| CGTCAATC | 0.365 |
| GTACGCGA | 0.277 |
| CACGTCAA | 0.426 |
| CGTATGAC | 0.445 |
| GGCACGTA | 0.395 |
| GACTTTTA | 0.0964 |
| ACATCATA | 0.425 |
| CTTTACGA | 0.218 |
| AGTAATCA | 0.0126 |
| TACGTCGA | 0.422 |
| AGATGCAC | -0.0198 |
| CTGCGTCA | 0.435 |

| Sequence | PBM E-score |
| --- | --- |
| CACGTTAG | 0.2 |
| ACGAGTCC | -0.0325 |
| AGGCAATG | 0.00123 |
| ACGACGCC | 0.0289 |
| CACGTCAC | 0.482 |
| ACCGACGC | 0.0727 |
| CCAAAACG | 0.171 |
| TAGAGAGA | -0.0704 |
| ATGTTCTA | 0.0474 |
| ACGTGTGA | 0.401 |
| ACAGAGCA | -0.0386 |
| GCGATTAC | 0.144 |
| ATGTCATG | 0.403 |
| ACGTATTC | 0.471 |
| ATCACGTC | 0.42 |
| ACGAGATA | 0.207 |
| GCACGTGA | 0.387 |
| TATCTGGA | -0.215 |
| CAATGACG | 0.486 |
| CATATCCA | -0.129 |
| GTCGTGTA | 0.169 |
| GGTGAGCA | -0.0791 |
| AATACGTC | 0.464 |
| ACTGCGTG | 0.131 |
| TGGCCCAA | -0.0707 |

| Sequence | PBM E-score |
| --- | --- |
| ACGTACCT | 0.377 |
| AAACGTAA | 0.462 |
| GGCGCACC | -0.36 |
| AATGATGT | 0.427 |
| GAGACGTA | 0.394 |
| AACTCTCA | 0.0877 |
| CCCGTAGC | -0.291 |
| CCGTACCC | -0.335 |
| ATCGTAAG | 0.234 |
| AACCCAGC | -0.247 |
| GGCACGGA | -0.233 |
| GAGTAAGA | 0.0882 |
| CATTGACC | 0.114 |
| CTCACGCA | 0.28 |
| CACACGCG | 0.104 |
| CTTCTACC | -0.3 |
| GTCTATGA | 0.238 |
| ACTTTCAA | 0.0541 |
| AGCACGTA | 0.406 |
| CCTACGCC | -0.0487 |
| GTGCGTGA | 0.274 |
| GACCTAGA | 0.0106 |
| GGTGATGA | 0.18 |
| AATTGGGT | 0.12 |
| ACAATACA | 0.0868 |

| Sequence | PBM E-score |
| --- | --- |
| GCGACGGA | -0.237 |
| GCAAAGAC | 0.00382 |
| ATTATGAC | 0.349 |
| AGCTTGCA | 0.0429 |
| CTGTATGA | -0.0143 |
| CGCTGTCC | -0.0275 |
| CCCCGTAA | 0.0319 |
| ACACACGG | -0.0648 |
| GCGTAACA | 0.317 |
| ACGTGGGG | 0.316 |
| AATGCCCT | -0.205 |
| GAGTAGCA | 0.0153 |
| GCCACGCA | 0.0845 |
| AACACGCC | -0.0487 |
| GTATTGCA | 0.0688 |
| CTGTCATC | 0.0473 |
| ACAGTCCG | -0.182 |
| AAGACTGT | -0.142 |
| ATTAAGCG | 0.0319 |
| ACCAGAGT | -0.256 |
| GCGCCCGC | -0.165 |
| TTACGCAA | 0.466 |
| ATTAGGTC | 0.207 |
| AGACGTGG | 0.203 |
